Values without a mark were called inactive. Inconclusive results are not listed. The source made the active and inactive calls. Unless noted, calls follow the shape of the dose curve; as a rule, active = well fitted curve in the direction sought with a large enough effect in the repeat runs; inconclusive = weak or mixed curves; inactive = no such curve, though single readings can be large; an effect the other way counts as inactive or inconclusive.

The nature of experiment [1]: qHTS assay to identify small molecule agonists of the hypoxia (HIF-1) signaling pathway - cell viability counter screen (AID 1224844; calls by dose curve; also: nearly all actives have a fitted effect of over 50% in size). Summed up: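 HRE-bla ME-180 cells in medium with 0.5% dialyzed FBS were preincubated 5 hrs at 37C, exposed to compounds for 17 hrs, then viability was read as CellTiter-Glo luminescence after 30 min at room temperature, in the reporter wells.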

Experiment [2] in a line: qHTS assay to identify small molecule agonists of H2AX (AID 1224845; active = well fitted activation curve with a large enough effect in the signal ratio in the repeat runs, not every such curve was filed as active; the % refers to the signal ratio). Summed up:
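Wild-type CHO-K1 cells plated overnight, then exposed 3 hr at 37C to compounds at 15 concentrations (0.76% DMSO). Lysed, then HTRF anti-pH2AX(S139)-cryptate/anti-H2AX-d2 detection after 24 hr at room temperature; emissions 665 and 620 nm.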
(In general: In qHTS, concentration-response curves come from the screen itself.)

Experiment [3] is described as follows: qHTS assay to identify small molecule agonists of the hypoxia (HIF-1) signaling pathway (AID 1224846; active = well fitted activation curve with a large enough effect in the signal ratio in the repeat runs, not every such curve was filed as active; the % refers to the signal ratio). Summed up:
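HRE-bla ME-180 cells (beta-lactamase reporter under hypoxia response element) were plated at 2,000 cells/well in medium with 0.5% dialyzed FBS, rested 5 hrs, then given compounds in DMSO for 17 hrs at 37C, 5% CO2. Reporter induction was read with CCF4-AM FRET substrate.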

Experiment [4] can be described thus: qHTS RealTime-Glo MT Cell Viability Assay in HepG2 cells - 24 hour (AID 1224867). Also: nearly all actives have a fitted effect of over 50% in size. The essentials: (§1)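 Tox21 10K library screened in qHTS format on HepG2 cells carrying RealTime-Glo reagents. Compounds were added after a 5 h preincubation, and the luminescent signal from continuous culture was measured repeatedly during 40 h treatment.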
Experiment [5] is described as follows: qHTS RealTime-Glo MT Cell Viability Assay in HEK293 cells - 32 hour (AID 1224868). Also: top concentration of the series differs between compounds; nearly all actives have a fitted effect of over 50% in size. Summed up:
(§2)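 Luminescence generated by NanoLuc from substrate produced by living HEK293 cells served as the viability signal. Each value reflects the reading at its stated time point during continuous 40 h compound exposure at 37 C.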

A short description of experiment [6]: A CellTox Green Cytotoxicity Assay to monitor cytotoxicity in HEK293 cells - 0 hour (AID 1224869). Also: nearly all actives have a fitted effect of over 50% in size. Summed up:
(§3)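 HEK293 cells premixed with CellTox Green dye were seeded at 600 cells/well and left 5 h at 37 C/5% CO2 before pin transfer of 23 nL compound in DMSO. Fluorescence from dye bound to dead-cell DNA was read during 40 h treatment.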

Experiment [7] in a line: qHTS RealTime-Glo MT Cell Viability Assay in HepG2 cells - 40 hour (AID 1224870). Also: nearly all actives have a fitted effect of over 50% in size. The essentials: (§4)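 HepG2 cells mixed with RealTime-Glo MT reagents (NanoLuc plus cell-permeant prosubstrate) were seeded at 600 cells/well, incubated 5 h at 37 C/5% CO2, then pinned with compounds in DMSO; nonlytic luminescence tracked viability during 40 h treatment.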
The nature of experiment [8]: A CellTox Green Cytotoxicity Assay to monitor cytotoxicity in HEK293 cells - 40 hour (AID 1224871). Also: nearly all actives have a fitted effect of over 45% in size. Also: potency is read from the fitted curve at half-maximal effect. Summed up:
as §3

Experiment [9] in a line: qHTS RealTime-Glo MT Cell Viability Assay in HEK293 cells - 16 hour (AID 1224872). Summed up:
as §2

Experiment [10] in a line: qHTS RealTime-Glo MT Cell Viability Assay in HEK293 cells - 40 hour (AID 1224874). Also: nearly all actives have a fitted effect of over 50% in size. The following applies: RealTime-Glo luminescence; max response: stronger effect = lower value. Summed up:
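HEK293 cells mixed with RealTime-Glo reagents (NanoLuc plus cell-permeant prosubstrate) at 600 cells/well, preincubated 5 h at 37 C/5% CO2, then given 23 nL compound in DMSO. Nonlytic luminescence from viable cells was read at 0, 8, 16, 24, 32 and 40 h.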

The nature of experiment [11]: A CellTox Green Cytotoxicity Assay to monitor cytotoxicity in HEK293 cells - 24 hour (AID 1224875). Also: nearly all actives have a fitted effect of over 45% in size. Also: potency is read from the fitted curve at half-maximal effect. The essentials:
as §3

A short description of experiment [12]: A CellTox Green Cytotoxicity Assay to monitor cytotoxicity in HepG2 cells - 16 hour (AID 1224876). Also: nearly all actives have a fitted effect of over 45% in size. Also: potency is read from the fitted curve at half-maximal effect. The essentials:
(§5)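 HepG2 cells were seeded together with the CellTox Green dye at 600 cells/well, left 5 h at 37 C/5% CO2, then given compounds in DMSO. Fluorescence from dye bound to dead-cell DNA was read repeatedly over 40 h of treatment at 37 C.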

The nature of experiment [13]: qHTS RealTime-Glo MT Cell Viability Assay in HepG2 cells - 32 hour (AID 1224877). Also: nearly all actives have a fitted effect of over 55% in size. The essentials: as §1
Experiment [14] is described as follows: A CellTox Green Cytotoxicity Assay to monitor cytotoxicity in HepG2 cells - 24 hour (AID 1224878). Also: nearly all actives have a fitted effect of over 45% in size. Also: potency is read from the fitted curve at half-maximal effect. Summed up:
as §5

Experiment [15] in a line: A CellTox Green Cytotoxicity Assay to monitor cytotoxicity in HepG2 cells - 40 hour (AID 1224879). Also: nearly all actives have a fitted effect of over 40% in size. Also: potency is read from the fitted curve at half-maximal effect. Summed up: as §5
A short description of experiment [16]: qHTS assay to identify small molecule agonists of H2AX - cell viability counter screen (AID 1224847; calls by dose curve; also: top concentration of the series differs between compounds; nearly all actives have a fitted effect of over 30% in size). Summed up:
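CHO-K1 cells plated overnight at 37C, then exposed 3 h at 37C to compounds at 15 concentrations (0.76% DMSO final). Viability by CellTiter-Glo luminescence after 30 min at room temperature.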

The nature of experiment [17]: qHTS assay to identify small molecule antagonists of the estrogen related receptor (ERR) signaling pathway from Tox21 library (AID 1224848). Also: nearly all actives have a fitted effect of over 50% in size. The essentials: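 Screening used an ERR reporter line supplied by NTP, exposed for 18 h at 37 C to library compounds delivered in DMSO. Signal was luciferase luminescence developed with ONE-Glo at room temperature for 30 min.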

Experiment [18] in a line: qHTS assay to identify small molecule agonists of the estrogen related receptor (ERR) signaling pathway from Tox21 library (AID 1224849; calls by dose curve; also: nearly all actives have a fitted effect of over 15% in size). The note with it: ERR reporter cell line, ONE-Glo luciferase, 18 h; at 92.4 µM (top of the series) unless noted. The essentials:
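ERR reporter cell line (NTP) seeded, rested 6 h at 37 C/5% CO2, then pinned with Tox21 compounds in DMSO. After 18 h at 37 C, ONE-Glo luciferase luminescence was read following 30 min at room temperature.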

Experiment [19] is described as follows: qHTS RealTime-Glo MT Cell Viability Assay in HepG2 cells - 8 hour (AID 1224873). Also: nearly all actives have a fitted effect of over 55% in size. The essentials: as §4
% is scaled to controls: 0 for no effect and ±100 for the full control effect.

Regarding `C=CC(C)(O)CC/C=C(\C)CCC=C(C)C` (stereo not drawn), the Potency entry in experiment [1], in experiment [2], in [4], in [5], in [6] and in [7] was “inactive” throughout. Further, the Potency entry in experiment [9] and in experiment [13] was “inactive” each time. Further, the outcome in [3] was inactive. Also, the Potency is 49 µM (active) in [8]; 54.9 µM (active) in experiment [11]; 17.4 µM (active) in [12]; 21.9 µM (active) in experiment [14]; 21.9 µM (active) in experiment [15]. Further, the max response in experiment [10] is -1.81%.

For the molecule `NC1=NCC2c3ccccc3Cc3ccccc3N12` (stereo not drawn), the Potency entry in experiment [1], in [2], in [16], in experiment [4], in [5] and in experiment [6] was “inactive” in each case. The Potency entry in experiment [7], in experiment [8], in experiment [9], in [11], in experiment [12] and in [13] was “inactive” in each case. The Potency result in experiment [14] and in experiment [15] was “inactive” each time. In [3], the molecule was called inactive. Also, in experiment [10], the max response is -13.1%.

On to `CCCc1c2oc(C(=O)O)cc(=O)c2cc2c(=O)cc(C(=O)O)n(CC)c12`, for which the Potency entry in experiment [1], in experiment [2], in [16], in [17], in experiment [4] and in [5] was “inactive” in each case. Further, the Potency result in experiment [6], in experiment [7], in experiment [9], in experiment [12], in [13] and in experiment [15] was “inactive” each time. The call in experiment [3] and in experiment [19] was inactive. In addition, the activity change, positive = activation in experiment [18] is 1.31% [at 42.5 µM]. In [10], the max response was 1.42%.

Turning to `CC(Oc1c(Cl)cccc1Cl)C1=NCCN1` (stereo not drawn), the Potency result in experiment [1], in [2], in experiment [17], in experiment [4], in [5] and in experiment [6] was “inactive” in each case. The Potency entry in experiment [7], in experiment [8], in experiment [9], in experiment [11], in experiment [12] and in [13] was “inactive” throughout. Further, the Potency result in experiment [14] and in experiment [15] was “inactive” in each case. Also, the result in [3] and in [19] was inactive. The activity change, positive = activation in experiment [18] was -3.99% [at 42.5 µM]. Also, in experiment [10], the max response was -8.42%.

For `NCCCN1CCN(CCCN)CC1`, the Potency entry in [1], in experiment [2], in experiment [4], in experiment [5], in experiment [6] and in experiment [7] was “inactive” throughout. Besides, the Potency result in experiment [8], in experiment [9], in [11], in [12] and in [13] was “inactive” in each case. Also, the call in [3] and in experiment [19] was inactive. Further, the max response in [10] is 6.33%.

Consider `CC(C)=CCCC(C)CCOC=O` (stereo not drawn), for which the Potency result in experiment [1], in experiment [2], in [16], in experiment [4], in experiment [5] and in [6] was “inactive” throughout. Moreover, the Potency entry in experiment [7], in experiment [8], in experiment [9], in [11], in [12] and in experiment [13] was “inactive” throughout. The Potency result in experiment [14] and in experiment [15] was “inactive” each time. The molecule was classed as inactive in [3] and in [19]. For the same molecule, the max response in experiment [10] is 13.4%.

With `Cc1ccc([N+](=O)[O-])c(N)c1`, the Potency entry in [1], in [2], in experiment [16], in [17], in experiment [4] and in [5] was “inactive” throughout. Further, the Potency result in experiment [6], in [7], in experiment [8], in experiment [9], in [11] and in experiment [12] was “inactive” in each case. Moreover, the Potency result in experiment [13], in experiment [14] and in [15] was “inactive” in each case. Moreover, the result in experiment [3] was inactive. Further, the activity change, positive = activation in [18] was -10.6%. Further, the max response in experiment [10] was -1.42%.

With `CCCCCOc1ccc(C2SC(=O)NC2=O)cc1OCC` (stereo not drawn), the Potency result in experiment [1], in experiment [2], in [16], in [4], in experiment [5] and in [6] was “inactive” each time. The Potency result in [7], in [8], in experiment [9], in experiment [11] and in experiment [13] was “inactive” each time. Also, the molecule was called inactive in [3] and in experiment [19]. Also, in experiment [10], the max response is -9.78%.

The record behind these values is PubChem BioAssay (Tox21).
